Bioassay records deposited in PubChem by NMMLSC.
Rac1 mut GTP – GTP binding modulators of activated mutant Rac1, primary screen, biochemical, bead-based flow cytometry, multiplex, fluorescent GTP; Ras-related C3 botulinum toxin substrate 1 (Homo sapiens), P63000; GST-Rac1 activated beads; actives lie on both sides; 100% means binding = to untreated wells; percent activity (GTP binding), % at 10 µM; 190,000 tested, 0.11% active; AID 764, 2007;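 active = GTP binding at least 20 percentage points away from the 100% baseline, in either direction, so actives lie on both sides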
HRas wt GTP – modulators of GTP binding to HRas wildtype, primary screen, biochemical, bead-based flow cytometry, multiplex; 190,000 tested, 0.14% active; GST-Ras wt beads, Bodipy-FL-GTP binding; actives lie on both sides; GTPase HRas (Homo sapiens), P01112; GTP binding activity, % at 10 µM;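 active = GTP binding activity at least 20% away from the 100% baseline, either lowered as inhibitor or raised as activator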
Target sequence (P01112 whole entry, looked up): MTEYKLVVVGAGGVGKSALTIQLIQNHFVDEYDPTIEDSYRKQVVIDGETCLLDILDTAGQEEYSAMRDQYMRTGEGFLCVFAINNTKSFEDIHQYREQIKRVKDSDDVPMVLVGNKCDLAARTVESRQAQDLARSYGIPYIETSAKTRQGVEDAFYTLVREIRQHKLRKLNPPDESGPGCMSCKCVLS
Rab2A wt mod – modulators of GTP binding to Rab2A wildtype, primary screen, biochemical, dog, bead-based flow cytometry, multiplex. GST-Rab2 wt beads, Bodipy-GTP binding. GTP binding activity, % at 10 µM. Ras-related protein Rab-2A (Canis lupus familiaris), P61105. AID 760, 2007. 190,000 tested, 0.19% active;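 active = GTP binding activity at least 20 points away from 100%, either lowered or raised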
Rab7 wt modul – modulators of GTP binding to Rab7, primary screen, biochemical, wildtype, multiplex bead flow cytometry; 190,000 tested, 0.055% active; GTP binding activity (percent of control), % at 10 µM; AID 758, 2007; GST-Rab7 beads, fluorescent GTP binding; actives lie on both sides; untreated = 100%, excess cold GTP = 0%; Rab7 GTPase wild type (dog), Bodipy-FL-GTP binding;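 active = fluorescent GTP binding to Rab7 beads changed by at least 20 points from the 100% baseline, either direction, mostly lower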;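 note: median green fluorescence of bound Bodipy-FL-GTP per Rab7 bead population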
Rac1 wt modul – wildtype Rac1 GTP binding modulators, primary screen, biochemical, GST-Rac1 beads, flow cytometry, multiplex | 190,000 tested, 0.27% active | Ras-related C3 botulinum toxin substrate 1 (Homo sapiens), P63000 | fluorescent GTP binding; actives lie on both sides; 0 = cold GTP competed, 100 = untreated | GTP binding activity (% of control), % at 10 µM;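 active = GTP binding activity at least 20 points away from the 100% control level, either lower or higher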
Cdc42 wt – modulators of GTP binding to wildtype Cdc42, primary screen, biochemical, multiplex bead flow cytometry, Bodipy-GTP; GST-Cdc42 beads; actives lie on both sides; percent activity (GTP binding), % at 10 µM; 190,000 tested, 0.2% active;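 active = percent activity GTP binding at least 20 points away from the 100% baseline, either down as inhibitor or up as activator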;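 note: median bead fluorescence of bound Bodipy-FL-GTP at 100 nM; below 100% means less GTP binding so inhibitor and above means activator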
Target sequence (P60953 whole entry, looked up): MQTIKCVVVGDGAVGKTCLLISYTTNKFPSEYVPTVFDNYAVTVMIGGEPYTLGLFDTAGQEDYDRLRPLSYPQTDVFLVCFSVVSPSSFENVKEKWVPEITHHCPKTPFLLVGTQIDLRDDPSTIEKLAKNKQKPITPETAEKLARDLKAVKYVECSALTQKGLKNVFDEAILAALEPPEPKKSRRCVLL
Of the large screens only hits and unclear results are named; the others gave an inactive call; [ ] = another dose, or the depositor's remark. The list is not random: actives were taken first. Their share in the collection is about 0.38%.

O=C(O)c1cc(N2N=C(C(F)(F)F)/C(=C/C=C/c3ccco3)C2=O)ccc1Cl	Rac1 mut GTP 76, Cdc42 wt 79
O=C(O)CC/C(=C\c1ccccc1[N+](=O)[O-])c1nc2ccccc2s1	Rac1 mut GTP 74, Rab2A wt mod 76, Cdc42 wt 73
O=C1/C(=C\c2cccnc2)Sc2ccccc21	Cdc42 wt 72
Cc1cc(C)n(CC(O)Cn2c3ccc(Cl)cc3c3cc(Cl)ccc32)c(=O)n1 (stereo unspecified)	none
CSc1ccc(CN2C(=O)NC3(CCCCC3)C2=O)cc1	none
COc1cc(N=c2oc3c(C)ncc(CO)c3cc2C(N)=O)cc(OC)c1OC	HRas wt GTP 68.0, Rab2A wt mod 67.0, Rac1 wt modul 64.0, Cdc42 wt 68.0
Cc1ccccc1C(=O)Nc1cccc(C(=O)N/N=C/c2cc(Cl)cc([N+](=O)[O-])c2O)c1	Rac1 mut GTP 74.0, Rab2A wt mod 77.0, Cdc42 wt 76.0
Cn1c(O)c(N=NC(=O)c2ccccc2O)c2ccccc21	none
COCC(C)NC(=O)CSc1nc(-c2ccccc2)c(-c2ccccc2)o1 (stereo unspecified)	none
O=C(O)C1CSC(CCc2ccccc2)N1 (stereo unspecified)	Rac1 wt modul 123[activator]
O=C(c1ccccc1SCc1ccccc1)N1CCOCC1	none
COc1ccc(C(=O)Nc2cc(Cl)ccc2C(=O)O)cc1	Rac1 mut GTP 77, Cdc42 wt 78
CCC/C(O)=C1\C(=O)CCCC1=NCCc1c(C)[nH]c2ccc(OC)cc12	none
O=C(O)c1ccc(NS(=O)(=O)c2ccc3c(c2)C(=O)c2ccccc2C3=O)cc1	Rac1 wt modul 72
Cc1ccc(-n2c(SCC(N)=O)nnc2-c2cccnc2)c(C)c1	none
CCOc1ccc2ccccc2c1/C=N/n1cncn1	Rac1 wt modul 130[activator]
c1ccc2[nH]c3cc4ncnc4cc3nc2c1	HRas wt GTP 77, Rab2A wt mod 77, Rac1 wt modul 79
Cc1cc([N+](=O)[O-])ccc1N=Nc1c(N)[nH]n(-c2ccccc2)c1=O	Rac1 wt modul 78.0
O=C(O)c1cc(-c2ccc(/C=C3/SC(=S)N(Cc4ccccc4)C3=O)o2)ccc1Cl	Rac1 mut GTP 77, Rab2A wt mod 78, Rac1 wt modul 74, Cdc42 wt 76
Nc1nonc1C(=O)NCCN=Cc1ccccc1O	none
O=C(O)COc1ccccc1/C=N/NC(=O)c1cc(-c2ccc(F)cc2)nc2ccccc12	Rac1 wt modul 78.0
O=C(O)C1CSC(c2coc3ccccc3c2=O)N1 (stereo unspecified)	none
O=C(O)CCSc1nc2ccccc2s1	none
COc1ccc(CCNC(=O)CSc2ccc(-c3cccs3)nn2)cc1OC	none
COc1ccc(OC)c(Nc2nc(-c3sc(N)nc3C)cs2)c1	HRas wt GTP 79, Rac1 wt modul 79, Cdc42 wt 77
CCCS(=O)(=O)c1nnnn1-c1cccc(OC)c1	Rac1 mut GTP 78
O=C(CCCCCNc1nc(=S)[nH]c2ccccc12)NCCc1ccc(Cl)cc1	none
CCCCn1c(O)c(/C=C/C=C/C=Nc2ccccc2)sc1=S	Rac1 mut GTP 78
COc1ccc(/C=C/C(=O)OCC(=O)NC(=O)NC(C)(C)C)cc1	none
CCOC(=O)C(C(=O)OCC)c1cc(Br)c2noc3c2c1C(=O)c1ccccc1-3	none
Cc1cc2ncn(CCC(=O)NC(C)(C)C)c2cc1C	Rac1 wt modul 77
CCN(CC)S(=O)(=O)c1ccc2c(c1)c(=O)c(C(=O)N1CCc3ccccc3C1)cn2C	Rac1 wt modul 132[activator]
Cc1ccc(NC(=S)NNC(=O)c2cn(C)nc2C)cc1	Rac1 wt modul 134.0[activator]
COc1ccc(NC(=S)NC(=O)CC(C)C)c(OC)c1	none
Cc1ccc([N+](=O)[O-])cc1-c1ccc(/C=C(\C#N)c2[nH]nc(N)c2C#N)o1	Rac1 wt modul 79
CCCn1nc([N+](=O)[O-])c(C(C#N)c2nc3ccccc3o2)c(Cl)c1=O (stereo unspecified)	none
Cc1ccc(Nc2c(F)c(F)c(F)c(F)c2C(=O)O)cc1	Rac1 mut GTP 130.0[activator], Rab2A wt mod 127.0[activator], Rac1 wt modul 141.0[activator], Cdc42 wt 128.0[activator]
CCn1cc(C=C2C(=O)c3ccccc3C2=O)c2ccccc21	HRas wt GTP 77, Rac1 wt modul 74, Cdc42 wt 78
CCN1/C(=C\C=C2\C(=O)N(C)C(=S)N2C)Sc2ccccc21	none
Nc1nonc1-c1nc2ccccc2n1CC(=O)N/N=C/c1ccc(-c2ccccc2C(=O)O)o1	Rac1 wt modul 77
CCOc1ccc(C(CC(=O)O)NC(=O)c2sc3ccccc3c2Cl)cc1 (stereo unspecified)	none
Cc1cccc(-n2nc(CC#N)c(C#N)c2N)c1	Rab2A wt mod 78
CCNc1nc(C23CC4CC(CC(C4)C2)C3)cs1	none
COc1cc(/C=N/Nc2nc(C)nc3c2cnn3-c2ccccc2)ccc1O	Rab2A wt mod 79, Rac1 wt modul 70, Cdc42 wt 77
CCCCn1c(O)c(N=NC(=O)c2ccccc2NS(=O)(=O)c2cccs2)c2ccccc21	Rac1 mut GTP 78
CSc1nc2ccc(NC(=O)C3CC(=O)N(Cc4ccco4)C3)cc2s1 (stereo unspecified)	Cdc42 wt 75
Cn1c(=O)c2c(nc(N3CCc4ccccc4C3)n2C)n(C)c1=O	Rac1 wt modul 69.0, Cdc42 wt 80.0
COc1ccc(-n2c(NC(=O)c3ccc(Br)o3)c(C#N)c3nc4ccccc4nc32)cc1	Rac1 mut GTP 79, Rab2A wt mod 79, Rac1 wt modul 79, Cdc42 wt 77
O=C(O)C1=C[C@H](c2ccc(Br)cc2)C[C@H](OCc2ccc(CO)cc2)O1	Rac1 mut GTP 69, HRas wt GTP 78, Rab2A wt mod 74, Rac1 wt modul 75, Cdc42 wt 71
